In PubChem BioAssay:
Calls of active or inactive are those of the source.

What was measured:
[1] = tested on: Plasmodium falciparum Sir2 (PF13_0152, Sir2A); assay: pfSir2 binders on small-molecule microarrays, primary screen, biochemical, small-molecule microarray, 635 nm fluorescence (AID 1098); settings: small-molecule microarray binding, fluorescence 635 nm; higher = more signal;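 note: score merges spot fluorescence intensity with its signal-to-noise ratio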
[2] = small-molecule microarray binders of probe aDKK1, primary screen, biochemical, biotinylated probe, 635/667 nm fluorescence (AID 1099); settings: higher = more signal;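 note: score merges 667nm spot fluorescence with signal to noise across triplicate slides; reference of the scale not given here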
[3] = small-molecule microarray binders of probe aCHRDL2, primary screen, biochemical, biotinylated probe, 635/667 nm fluorescence (AID 1100); settings: higher = more signal
[4] = splicing luciferase reporter signal modulators, primary screen, spliceosome inhibition project, cell-based, HEK293, splice +/- reporter (AID 1101); settings: luminescence, 24 h, higher = more signal, called active from +8 up or from −8 down;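 note: HEK293 cells carrying a splicing-competent luciferase reporter gene; test concentration not given here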
[5] = target: Fibroblast growth factor 10 (Homo sapiens) (UniProt O15520); assay: FGF10 binders on small-molecule microarrays, primary screen, biochemical, small-molecule microarray, 635 nm fluorescence (AID 1102); settings: FGF10 binding, fluorescence 635 nm, higher = more signal
[6] = tested on: glycogen synthase kinase-3 (GSK3A per assay name; protocol says GSK3B); assay: GSK3 binders on small-molecule microarrays, primary screen, biochemical, small-molecule microarray, 635 nm fluorescence, GSK3A (AID 1103); settings: small-molecule microarray binding, fluorescence 635 nm; higher = more signal; note: the record names both GSK3A and GSK3B
[7] = target: Epidermal growth factor receptor (Homo sapiens) (UniProt P00533); assay: EGFR binders on small-molecule microarrays, primary screen, biochemical, small-molecule microarray, 635 nm fluorescence (AID 1104); settings: EGFR binding, higher = more signal;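 note: score merges 667 nm emission intensity with spot signal to noise over triplicate slides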
[8] = target: Follistatin-related protein 3 (Homo sapiens) (UniProt O95633); assay: FSTL3 binders on small-molecule microarrays, primary screen, biochemical, small-molecule microarray, 635 nm fluorescence (AID 1105); settings: FSTL3 binding, higher = more signal;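 note: score merges emission near 667 nm and signal to noise per printed spot across three slides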
[9] = target: Dickkopf-related protein 1 (Homo sapiens) (UniProt O94907); assay: DKK1 binders on small-molecule microarrays, primary screen, biochemical, small-molecule microarray, 635 nm fluorescence scan (AID 1106); settings: DKK1 binding, higher = more signal;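 note: score merges emission near 667 nm with signal to noise over three replicate slides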
[10] = tested on: Inhibin beta A chain (activin A); assay: INHBA (activin A) binders on microarrays, primary screen, biochemical, small-molecule microarray, 635 nm fluorescence scan (AID 1107); settings: small-molecule microarray binding, higher = more signal;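 note: mouse activin A protein probed at 4.33 µg/mL on printed slides; score merges bound-protein fluorescence near 667 nm with spot signal-to-noise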

Epidermal growth factor receptor (Homo sapiens), sequence (P00533 whole entry, looked up): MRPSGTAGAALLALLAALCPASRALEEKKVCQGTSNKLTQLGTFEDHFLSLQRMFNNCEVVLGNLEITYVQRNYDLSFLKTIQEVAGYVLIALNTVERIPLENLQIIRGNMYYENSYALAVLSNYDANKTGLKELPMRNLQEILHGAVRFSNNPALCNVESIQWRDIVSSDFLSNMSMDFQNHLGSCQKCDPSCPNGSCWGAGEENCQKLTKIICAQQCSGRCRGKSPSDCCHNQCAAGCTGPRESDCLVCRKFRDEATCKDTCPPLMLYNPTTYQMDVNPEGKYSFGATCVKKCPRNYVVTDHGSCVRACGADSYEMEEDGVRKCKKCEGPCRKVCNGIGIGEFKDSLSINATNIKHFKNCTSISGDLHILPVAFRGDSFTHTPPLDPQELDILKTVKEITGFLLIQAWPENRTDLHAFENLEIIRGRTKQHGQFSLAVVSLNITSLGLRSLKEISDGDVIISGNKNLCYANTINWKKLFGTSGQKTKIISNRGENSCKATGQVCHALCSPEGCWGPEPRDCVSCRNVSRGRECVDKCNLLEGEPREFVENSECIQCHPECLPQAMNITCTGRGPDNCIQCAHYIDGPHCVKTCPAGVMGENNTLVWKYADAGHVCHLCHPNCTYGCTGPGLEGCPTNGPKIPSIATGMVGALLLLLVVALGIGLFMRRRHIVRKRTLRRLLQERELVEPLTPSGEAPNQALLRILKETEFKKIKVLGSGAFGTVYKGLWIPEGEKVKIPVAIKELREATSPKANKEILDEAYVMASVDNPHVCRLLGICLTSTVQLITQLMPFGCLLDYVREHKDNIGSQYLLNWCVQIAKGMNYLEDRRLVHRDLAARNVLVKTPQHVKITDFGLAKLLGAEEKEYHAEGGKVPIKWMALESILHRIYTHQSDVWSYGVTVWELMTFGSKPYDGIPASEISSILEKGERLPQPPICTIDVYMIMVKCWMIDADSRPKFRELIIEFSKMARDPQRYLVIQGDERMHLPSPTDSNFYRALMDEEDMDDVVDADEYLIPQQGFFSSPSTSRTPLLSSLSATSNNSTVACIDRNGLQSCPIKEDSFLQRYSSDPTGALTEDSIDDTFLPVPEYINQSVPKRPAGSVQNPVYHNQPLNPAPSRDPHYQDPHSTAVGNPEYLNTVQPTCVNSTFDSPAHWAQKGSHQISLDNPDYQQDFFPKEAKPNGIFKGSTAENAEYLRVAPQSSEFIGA
Follistatin-related protein 3 (Homo sapiens), sequence (O95633 whole entry, looked up): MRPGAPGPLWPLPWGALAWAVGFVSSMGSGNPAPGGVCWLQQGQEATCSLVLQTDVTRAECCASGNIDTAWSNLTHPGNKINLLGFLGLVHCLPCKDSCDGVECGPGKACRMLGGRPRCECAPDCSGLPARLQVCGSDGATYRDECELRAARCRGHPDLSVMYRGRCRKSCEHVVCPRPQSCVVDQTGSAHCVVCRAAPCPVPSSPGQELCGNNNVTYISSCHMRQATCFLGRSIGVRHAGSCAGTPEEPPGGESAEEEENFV
Fibroblast growth factor 10 (Homo sapiens), sequence (O15520 whole entry, looked up): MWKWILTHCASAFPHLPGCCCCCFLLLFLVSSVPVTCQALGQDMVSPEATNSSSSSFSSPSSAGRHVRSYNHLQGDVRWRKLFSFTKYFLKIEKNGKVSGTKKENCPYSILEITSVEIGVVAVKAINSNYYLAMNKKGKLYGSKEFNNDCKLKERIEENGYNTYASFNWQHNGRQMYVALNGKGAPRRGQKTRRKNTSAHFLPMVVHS
Dickkopf-related protein 1 (Homo sapiens), sequence (O94907 whole entry, looked up): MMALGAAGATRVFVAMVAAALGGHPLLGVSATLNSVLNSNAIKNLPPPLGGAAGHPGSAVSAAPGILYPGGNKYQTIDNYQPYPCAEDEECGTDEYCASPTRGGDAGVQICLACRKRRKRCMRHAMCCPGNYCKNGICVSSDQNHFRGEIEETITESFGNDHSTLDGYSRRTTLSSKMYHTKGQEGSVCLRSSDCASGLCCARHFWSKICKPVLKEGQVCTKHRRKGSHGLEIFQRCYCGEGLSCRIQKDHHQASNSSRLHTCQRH

| SMILES | composite z-score [1] | composite z-score [2] | composite z-score [3] | z-score [4] | composite z-score [5] | composite z-score [6] | composite z-score [7] | composite z-score [8] | composite z-score [9] | composite z-score [10] |
| --- | --- | --- | --- | --- | --- | --- | --- | --- | --- | --- |
| COc1cc2c(cc1OC)CN(C(=O)[C@H]1[C@@H]3C(=O)O[C@@H](c4ccccc4)[C@@H](c4ccccc4)N3[C@@H](c3ccc(OCCO)cc3)[C@]13C(=O)Nc1ccc(C#CC4(O)CCCCCC4)cc13)CC2 | 1.09 | 1.59 | 0.623 | 0.415 (inactive) | 1.12 | 1.31 | 1.02 | 1.33 | 1.31 | 1.07 |
| C=C(C(=O)CC[C@H](OC(C)=O)c1cccc(OCCO)c1)C(C)C | -0.382 | -0.352 | -0.115 | 0.143 (inactive) | -0.924 | -1.24 | -1.31 | -0.835 | -1.07 | 0.0244 |
| COCCCNC(=O)[C@@H]1c2ccccc2C(=O)N(Cc2ccccc2C(F)(F)F)[C@H]1c1ccc(CO)cc1 | 1.58 | 0.484 | 0.879 | 0.354 (inactive) | -0.0537 | 0.575 | -0.222 | -0.582 | -0.595 | 0.923 |
| CC(C)CNC(=O)[C@@]1(c2ccc([N+](=O)[O-])cc2)CC(=O)N(C2CCCCC2)[C@@H]1c1ccc(CO)cc1I | 1.67 | 0.349 | 0.641 | -0.721 (inactive) | 0.489 | -0.198 | -0.519 | -0.16 | -0.477 | 0.138 |
| CCOC(=O)C[C@H]1[C@H](OC(=O)c2ccc(-c3ccccc3)cc2)[C@@H](NC(=O)c2ccc3ccccc3n2)c2cc(OCCCO)ccc2N1C(=O)c1ccccc1 | 0.418 | 0.048 | 0.475 | 0.0748 (inactive) | 0.785 | 0.653 | 0.143 | 1.09 | 0.216 | 0.407 |
| COCCOC(=O)N1C(=O)[C@@]2(c3cc(C#CC4(O)CCCCCC4)ccc31)[C@H](C(N)=O)[C@H]1C(=O)O[C@H](c3ccccc3)[C@H](c3ccccc3)N1[C@@H]2c1ccccc1OCCO | 1.28 | 0.919 | -0.423 | -1.96 (inactive) | 1.15 | 1.3 | 0.639 | 1.16 | 0.974 | -0.505 |
| O=C1O[C@@H](c2ccccc2)[C@@H](c2ccccc2)N2[C@@H](c3ccc(O)cc3)[C@]3(C(=O)Nc4ccccc43)[C@@H](C(=O)Nc3nc4ccccc4s3)[C@H]12 | 1.38 | -0.111 | 0.02 | 0.641 (inactive) | 0.488 | 0.878 | -0.104 | 0.415 | 0.065 | 0.3 |
| C=CC[C@@]1(C(=O)N2CCCCC2)N=C(c2ccc(OCCCO)cc2)O[C@@H]1c1ccccc1 | 1.53 | 0.833 | 0.613 | 0.411 (inactive) | 0.497 | 1.29 | 0.0106 | -0.0325 | -0.717 | 0.823 |
| COC(=O)[C@H](Cc1ccccc1)N1CC(/C=C/C2CC2)=C[C@@H]1[C@@H](O)Cc1ccccc1 | 1.01 | 0.0175 | -0.276 | 3.96 (inactive) | 1.47 | 0.837 | 0.688 | 1.4 | 1.2 | 0.142 |
